{"source": "the supplement of paper PMC12339681", "note": "Structures can show the parent of a compound that is named as a salt."}
{"tested_on": "PBMC-derived induced microglia-like cells (piMGLC)", "experiment": "synaptosome phagocytic index relative to DMSO control (fraction of DMSO); higher = more phagocytosis", "details": "concentration: 10 uM (2 uM for compounds listed in Table S2); pretreatment time: 24 h; assay time: 3 h"}
{"compound": "CC1COc2c(N3CCN(C)CC3)c(F)cc3c(=O)c(C(=O)O)cn1c23", "note": "(stereo not given) [Ofloxacin]", "synaptosome phagocytic index": 1.05}
{"compound": "Cn1c(OCC2CCC(C(F)(F)F)CC2)nn2c(C3CCOCC3)ncc2c1=O", "note": "(stereo not given)", "synaptosome phagocytic index": 0.831}
{"compound": "CCC(=N\\O)/C(C)=C/c1ccc(F)cc1", "synaptosome phagocytic index": 0.93}
{"compound": "NCC(=O)CCC(=O)O", "note": "[5-Aminolevulinic_acid_(hydrochloride)]", "synaptosome phagocytic index": 0.444}
{"compound": "CN(C)CCC=C1c2ccccc2CCc2ccccc21", "note": "[Amitriptyline_(hydrochloride)]", "synaptosome phagocytic index": 0.997}
{"compound": "Nc1nc(=O)n([C@@H]2CS[C@H](CO)O2)cc1F", "note": "[Emtricitabine]", "synaptosome phagocytic index": 0.777}
{"compound": "CC(=O)Nc1ccc(C(=O)Nc2cc(-c3cccs3)ccc2N)cc1", "synaptosome phagocytic index": 0.416}
{"compound": "NC[C@H]1CC[C@H](C(=O)O)CC1", "note": "[Tranexamic_acid]", "synaptosome phagocytic index": 0.927}
{"compound": "O=C1NC(=O)C(c2ccccc2)(c2ccccc2)N1", "note": "[Phenytoin]", "synaptosome phagocytic index": 1.12}
{"compound": "O=C(O)Cc1nn(Cc2nc3cc(C(F)(F)F)ccc3s2)c(=O)c2cscc12", "synaptosome phagocytic index": 0.982}
{"compound": "Nc1cc(C(F)(F)F)c(-c2nc(N3CCOCC3)nc(N3CCOCC3)n2)cn1", "note": "[Bimiralisib]", "synaptosome phagocytic index": 0.518}
{"compound": "CC(=O)[C@H]1CC[C@H]2[C@@H]3CC=C4C[C@@H](OS(=O)(=O)O)CC[C@]4(C)[C@H]3CC[C@]12C", "note": "[Pregnenolone_monosulfate]", "synaptosome phagocytic index": 0.895}
{"compound": "CN(C)C(=N)NC(=N)N", "note": "[Metformin_(hydrochloride)]", "synaptosome phagocytic index": 0.668}
{"compound": "CC[C@H](NC(=O)c1c(C)c(-c2ccccc2)nc2ccccc12)c1ccccc1", "synaptosome phagocytic index": 0.907}
{"compound": "C[C@H](C(=O)O)c1cccc(C(=O)c2ccccc2)c1", "note": "[S-(+)-Ketoprofen]", "synaptosome phagocytic index": 0.724}
